Test results published in PubChem BioAssay AID602144 (Vanderbilt Specialized Chemistry Center, 2011).
Unmarked numbers belong to inactive results. Activity calls are given as the source filed them. Cut-off read from the data, not from the text of the source: active = remaining activity below about 50%; inactive = the rest.

What follows are compounds tested against Phospholipase D1 (Homo sapiens) (UniProt Q13393) (assay: PLD1 inhibitors in cells, Calu-1 cells, single concentration (AID 602144;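 note: tested at 200 nM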)). Settings: cellular PLD1 activity, hits give low values.
Phospholipase D1 (Homo sapiens), sequence (Q13393 whole entry, looked up): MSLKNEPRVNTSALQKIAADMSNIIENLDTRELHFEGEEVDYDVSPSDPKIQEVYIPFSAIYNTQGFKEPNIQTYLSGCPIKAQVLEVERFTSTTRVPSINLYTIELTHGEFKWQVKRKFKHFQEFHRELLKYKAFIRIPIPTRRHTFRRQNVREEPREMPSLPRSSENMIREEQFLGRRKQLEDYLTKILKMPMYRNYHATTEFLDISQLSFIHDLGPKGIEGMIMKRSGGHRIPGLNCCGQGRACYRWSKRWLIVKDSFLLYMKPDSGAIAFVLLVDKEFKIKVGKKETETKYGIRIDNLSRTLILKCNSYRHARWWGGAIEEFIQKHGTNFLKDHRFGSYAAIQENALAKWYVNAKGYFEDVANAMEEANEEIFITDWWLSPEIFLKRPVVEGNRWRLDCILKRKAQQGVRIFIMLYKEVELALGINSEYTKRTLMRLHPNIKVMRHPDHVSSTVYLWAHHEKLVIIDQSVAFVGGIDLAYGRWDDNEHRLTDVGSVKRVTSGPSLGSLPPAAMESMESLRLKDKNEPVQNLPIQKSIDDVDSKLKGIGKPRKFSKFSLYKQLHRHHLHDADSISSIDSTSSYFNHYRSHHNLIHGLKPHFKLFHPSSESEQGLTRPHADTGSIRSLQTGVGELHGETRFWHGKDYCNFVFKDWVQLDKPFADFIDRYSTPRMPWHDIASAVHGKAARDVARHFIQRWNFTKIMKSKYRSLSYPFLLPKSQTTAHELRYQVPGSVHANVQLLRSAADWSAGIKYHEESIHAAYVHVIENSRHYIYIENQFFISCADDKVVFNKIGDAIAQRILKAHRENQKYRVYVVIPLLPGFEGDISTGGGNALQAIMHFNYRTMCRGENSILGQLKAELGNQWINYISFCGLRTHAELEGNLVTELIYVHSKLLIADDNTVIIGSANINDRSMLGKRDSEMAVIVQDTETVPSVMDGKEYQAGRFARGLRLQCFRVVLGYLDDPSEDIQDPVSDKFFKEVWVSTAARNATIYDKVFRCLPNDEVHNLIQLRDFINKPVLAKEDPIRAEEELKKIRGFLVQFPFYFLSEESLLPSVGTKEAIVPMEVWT
Phospholipase D1 (Homo sapiens), sequence (Q13393 whole entry, looked up): as above
`O=C(NCCN1CCC(C(=O)NCCCN2CCOCC2)CC1)c1ccc2ccccc2c1` gave a remaining activity of 68.3%. In the case of `C[C@@H](CN1CCC(n2c(=O)[nH]c3cc(-c4ccc(F)c(F)c4)ccc32)CC1)NC(=O)[C@H]1C[C@@H]1c1ccccc1`, the remaining activity is reported as 59%. `O=C(CCCN1CCC(O)(c2ccc(Cl)cc2)CC1)c1ccc(F)cc1` gave a remaining activity of 80.1%. `Cc1ccc(C(=O)NCCN2CCN(c3ccccn3)CC2)cc1` was tested, and the remaining activity was 111%. `Cc1ccc(C(=O)NCCN2CCN(c3ccncc3)CC2)cc1` gave a remaining activity of 148%. `NC1(CN2CCC(c3nc4ccccc4[nH]3)CC2)CCCC1` (tested in a mixture with another compound) showed a remaining activity of 81.2%. In the case of `O=C(NCCN1CCC(n2c(=O)[nH]c3ccccc32)CC1)c1ncccn1`, the remaining activity is reported as 120%. Compound `NC1(CN2CCC(n3c(=O)[nH]c4ccccc43)CC2)CCCC1` (tested in a mixture with another compound) has a remaining activity of 86.8%. In the case of `C[C@H](CN1CCC2(CC1)CNCc1ccccc12)NC(=O)c1cnc2ccccc2c1`, the remaining activity is reported as 69%. `CC1(C)[C@H]2CC[C@]1(CS(=O)(=O)NCCN1CCC(n3c(=O)[nH]c4ccccc43)CC1)C(=O)C2` was tested, and the remaining activity was 121%. `O=C(c1ccc2ccccc2c1)N1CCC(n2c(=O)[nH]c3cc(Cl)ccc32)CC1` gave a remaining activity of 77.3%. Compound `CC(C)[C@@H](CN1CCC(n2c(=O)[nH]c3ccccc32)CC1)NC(=O)c1cc2cc(F)ccc2[nH]1` has a remaining activity of 69.6%. With `O=C(NCCN1CCC(n2c(=O)[nH]c3cc(I)ccc32)CC1)c1ccc(Cl)cc1` the remaining activity was 15.6% (active). `O=C(NCCN1CCC(n2c(=O)[nH]c3ccccc32)CC1)C1C=Cc2ccccc2C1` (stereo not given) was tested, and the remaining activity was 33% (active). `O=C(NCCN1CCC(n2c(=O)[nH]c3ccccc32)CC1)c1cnc2ccccc2n1` showed a remaining activity of 83.7%. In the case of `O=c1[nH]c2ccccc2n1C1CCN(CCNS(=O)(=O)c2ccccc2Br)CC1`, the remaining activity is reported as 112%. In the case of `Cn1c(C2CCN(CC3(N)CCCC3)CC2)nc2ccccc21` (tested in a mixture with another compound), the remaining activity is reported as 95%. `CC(C)[C@@H](CN1CCC(n2c(=O)[nH]c3ccccc32)CC1)NC(=O)c1ccc(F)cc1` showed a remaining activity of 103%. With `C[C@@H](CN1CCC(n2c(=O)[nH]c3ccc(F)cc32)CC1)NC(=O)c1ccc(F)c(F)c1` the remaining activity was 13.7% (active). Compound `Cc1cccc(NC(=O)NCCN2CCC(n3c(=O)[nH]c4ccccc43)CC2)c1` has a remaining activity of 67.6%. `O=c1[nH]c2ccccc2n1C1CCN(CCNS(=O)(=O)c2ccc(F)cc2)CC1` showed a remaining activity of 129%. `Nc1cccc(Cl)c1C(=O)NCCN1CCC(n2c(=O)[nH]c3ccccc32)CC1` gave a remaining activity of 89.2%. `O=C(NCCN1CCC(n2c(=O)[nH]c3ccccc32)CC1)c1ccc2c(c1)CCCC2` gave a remaining activity of 83.6%. For `O=C(NCCN1CCC2(C=Cc3ccccc32)CC1)c1ccc2ccccc2c1`, the remaining activity was 127%. With `C[C@@H](CN1CCC(n2c(=O)[nH]c3ccccc32)CC1)NC(=O)c1cc2ccccc2[nH]1` the remaining activity was 8.14% (active). With `C[C@@H](CN1CCC(n2c(=O)[nH]c3ccccc32)CC1)NC(=O)CCc1ccc(F)cc1` the remaining activity was 53.9%. `COc1cccc(N2CCN(CCNC(=O)c3ccc(F)cc3)CC2)c1` showed a remaining activity of 110%. Work on `COc1cccc(N2CCN(CCNC(=O)c3ccc4ccccc4c3)CC2)c1` yielded a remaining activity of 77.7%. `O=c1[nH]c2ccccc2n1C1CCN(CCNC(=S)Nc2ccccn2)CC1` showed a remaining activity of 148%. `O=C(N[C@@H](Cc1ccccc1)CN1CCC(n2c(=O)[nH]c3ccccc32)CC1)c1ccc(F)c(F)c1` was tested, and the remaining activity was 90.2%. In the case of `C[C@@H](CN1CCC2(CC1)CCN(C)C2=O)NC(=O)c1cnc2ccccc2c1`, the remaining activity is reported as 127%. For `O=C(N[C@@H](Cc1ccccc1)CN1CCC(n2c(=O)[nH]c3ccccc32)CC1)c1cnc2ccccc2c1`, the remaining activity was 116%. `C[C@@H](CN1CCC(n2c(=O)[nH]c3cc(-c4cccnc4)ccc32)CC1)NC(=O)[C@H]1C[C@@H]1c1ccccc1` showed a remaining activity of 53.2%. With `C[C@@H](CN1CCC2(CC1)CCN(C)C2=O)NC(=O)c1ccc2ccccc2c1` the remaining activity was 122%. `CC(C(=O)NCCN1CCC(n2c(=O)[nH]c3ccccc32)CC1)(c1ccccc1)c1ccccc1` was tested, and the remaining activity was 104%. `O=C(NCCN1CCC(n2c(=O)[nH]c3ccccc32)CC1)c1ccc2c(ccc3ccc4ccccc4c32)c1` showed a remaining activity of 74.8%. `C[C@@H](CN1CCC2(C=Cc3ccccc32)CC1)NC(=O)[C@H]1C[C@@H]1c1ccccc1` gave a remaining activity of 126%. For `O=C(NCCN1CCC(n2c(=O)[nH]c3ccccc32)CC1)c1cscn1`, the remaining activity was 16.7% (active). For `C[C@@H](CN1CCC(n2c(=O)[nH]c3ccccc32)CC1)NC(=O)c1ccco1`, the remaining activity was 41.7% (active). With `Cc1cc(C)c(S(=O)(=O)NCCN2CCC(n3c(=O)[nH]c4ccccc43)CC2)c(C)c1` the remaining activity was 133%.
